PubChem BioAssay (NCATS)
Results filed as inconclusive are left out. Entries that show only a call come without a potency. Active and inactive are the calls of the source. Calls come from the whole dose curve; as a rule, active = well fitted inhibition curve with a large enough effect; inconclusive = small, poorly fitted or top-dose-only effect; inactive = no such curve, though single readings can be large or run the other way. Positions of bridges follow the written chain, without caps; N, C: chain ends. Non-standard residues stand in square brackets, D forms with d. Residues, ends and D or L forms follow the SMILES beside them. ξ: configuration not given here. *: point of attachment. Octanoyl(6-Me) = CCC(C)CCCCC(=O)*; ξThr(3R) = C[C@@H](O)C(N)C(=O)O; dDab = NCC[C@@H](N)C(=O)O; Dab = NCC[C@H](N)C(=O)O; Cbz = O=C(OCc1ccccc1)*

test: qHTS to identify inhibitors of the type 1 interferon - major histocompatibility complex class I in skeletal muscle: primary screen against the NCATS Mechanism Interrogation Plate v5.0 (MIPE) Libary (AID 1347411); conditions: iHSKM cells + IFN-b, HiBiT-tagged MHC-I luminescence, 24 h; series mostly up to 45.8 µM; note: nearly all actives have a fitted effect of over 65% in size
Method in brief: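 Immortalized human myoblasts (C25cl48) with HiBit knocked into endogenous HLA-B*08:01 were stimulated with 4 ng/ml IFN-beta and given compounds in 11-point 1:3 titration from 46 uM. After 24 h at 37 C, lytic HiBiT luminescence was read.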
Potency is the fitted concentration of half-maximal effect.

With c1coc(CNc2ncnc3nc[nH]c23)c1 as the molecule, how does the Potency read?
The Potency was “inactive”.

Which Potency does the source give for O=C(Nc1nnc(-c2ccco2)o1)c1cc(-c2ccccc2)nc2ccccc12 here?
The Potency was “inactive”.

With CCC(C)CCCCC(=O)N[C@@H](CCN)C(=O)NC(C(=O)N[C@H](CCN)C(=O)N[C@@H]1CCNC(=O)C([C@@H](C)O)NC(=O)[C@@H](CCN)NC(=O)[C@@H](CCN)NC(=O)[C@@H](CC(C)C)NC(=O)[C@H](Cc2ccccc2)NC(=O)[C@H](CCN)NC1=O)[C@@H](C)O (stereo partly drawn) ({Octanoyl(6-Me)}-[Dab][ξThr(3R)][dDab][dDab][Dab]F[dL][dDab][dDab][ξThr(3R)]; lactam 4-C) as the molecule, how does the Potency read?
The Potency was “inactive”.

For O=C1NCCc2[nH]c(-c3ccncc3)cc21, which Potency is on record?
The Potency was 2.08 µM (active).

With CC(C)c1cnn2c(NCc3ccccc3)cc(NCCCCCCN)nc12 as the molecule, how does the Potency read?
Its Potency is 26.2 µM (active).

Which Potency does the source give for COc1ccc2c(c1OC)C(=O)OC2[C@H]1c2c(cc3c(c2OC)OCO3)CCN1C (some centres not stated) here?
Its Potency is “inactive”.

Which Potency does the source give for NC(=O)Nc1cc(-c2ccc(CN3CCOCC3)cc2)sc1C(N)=O here?
Its Potency is 7.39 µM (active).

With CCCc1nc(C(C)(C)O)c(C(=O)O)n1Cc1ccc(-c2ccccc2-c2nn[nH]n2)cc1 as the molecule, how does the Potency read?
Its Potency is “inactive”.

Which Potency does the source give for COc1cc(C[C@@H](CO)[C@H](CO)Cc2ccc(O)c(OC)c2)ccc1O here?
Its Potency is “inactive”.

For CCCCCCCN(CC)CCCC(O)c1ccc(NS(C)(=O)=O)cc1 (configuration not stated), which Potency is on record?
The Potency was “inactive”.

With N#Cc1cc(NC(=O)Nc2nnc(-c3ccncc3)s2)ccc1-c1cn[nH]c1 as the molecule, how does the Potency read?
The Potency was “inactive”.

Which Potency does the source give for O=c1ccn([C@@H]2O[C@H](CO)[C@H](O)[C@@H]2F)c(=O)[nH]1 here?
The Potency was “inactive”.

For CC(Cc1ccc(O)c(O)c1)(NN)C(=O)O (configuration not stated), which Potency is on record?
The Potency was “inactive”.

Which Potency does the source give for O=C1CSC(=O)N1C(CCc1ccncc1)COc1ccc(-c2cccc([N+](=O)[O-])c2)cc1 (configuration not stated) here?
Its Potency is “inactive”.

Which Potency does the source give for NC1=N[C@H]2[C@H](CS[C@H]2CCCCC(=O)O)N1 here?
The Potency was “inactive”.

For C[C@](Cc1c[nH]c2ccccc12)(NC(=O)OC1C2CC3CC(C2)CC1C3)C(=O)NC[C@H](NC(=O)CCC(=O)O)c1ccccc1 (some centres not stated), which Potency is on record?
The Potency was “inactive”.

For C[C@@H]1C(=O)O[C@H]2CC34[C@H]5C[C@@H](C(C)(C)C)C36[C@H](OC(=O)[C@@H]6O)O[C@@]4(C(=O)O5)[C@]21O (some centres not stated), which Potency is on record?
The Potency was “inactive”.

For COc1cc2ncnc(Nc3cccc(Br)c3)c2cc1OC, which Potency is on record?
Its Potency is 10.4 µM (active).

With NC(=O)c1cccc(-c2cccc(OC(=O)NC3CCCCC3)c2)c1 as the molecule, how does the Potency read?
Its Potency is “inactive”.

For COc1ccc(C[C@@H](C)[C@@H](C)Cc2ccc(OC)c(OC)c2)cc1OC, which Potency is on record?
The Potency was “inactive”.

For O=C(O)CCCCC(CCSCc1ccccc1)SCc1ccccc1 (configuration not stated), which Potency is on record?
The Potency was “inactive”.

With CC[C@@]1([C@@H]2O[C@@H]([C@H]3O[C@@](O)(CO)[C@H](C)C[C@H]3C)C[C@H]2C)CC[C@H]([C@]2(C)CC[C@]3(C[C@H](O)[C@@H](C)[C@@H]([C@@H](C)[C@@H](OC)[C@H](C)C(=O)O)O3)O2)O1 as the molecule, how does the Potency read?
Its Potency is “inactive”.

For C=Cc1c(C)c2cc3nc(cc4[nH]c(cc5nc(cc1[nH]2)C(C)=C5CCC(=O)O)c(CCC(=O)OC)c4C)[C@@]1(C)C3=CC=C(C(=O)OC)[C@H]1C(=O)OC, which Potency is on record?
The Potency was “inactive”.

With O=C(Nc1ccc(Oc2ccnc3[nH]ccc23)c(F)c1)c1cccn(-c2ccc(F)cc2)c1=O as the molecule, how does the Potency read?
Its Potency is “inactive”.

Which Potency does the source give for CC(C)C[C@H](NC(=O)CNC(=O)c1cc(Cl)ccc1Cl)B1OC(=O)CC(CC(=O)O)(C(=O)O)O1 (some centres not stated) here?
Its Potency is 0.294 µM (active).

Which Potency does the source give for C[C@H](NC(=O)Cc1cc(F)cc(F)c1)C(=O)N[C@H](C(=O)OC(C)(C)C)c1ccccc1 here?
The Potency was “inactive”.

For Cc1cnc(Nc2ccc(N3CCN(C)CC3)cc2)nc1Nc1cccc(S(=O)(=O)NC(C)(C)C)c1, which Potency is on record?
Its Potency is 11.7 µM (active).

Which Potency does the source give for C[N+](C)([O-])CCNc1ccc(NCC[N+](C)(C)[O-])c2c1C(=O)c1c(O)ccc(O)c1C2=O here?
Its Potency is “inactive”.

For CC(C)C[C@@H](C=O)NC(=O)[C@H](CC(C)C)NC(=O)[C@H](CC(C)C)NC(=O)OCc1ccccc1 (Cbz-Leu-Leu-Leu-aldehyde), which Potency is on record?
Its Potency is 2.08 µM (active).

Which Potency does the source give for Cc1cc(C(=O)NOCCO)c(Nc2ccc(I)cc2F)n(C)c1=O here?
Its Potency is “inactive”.

Which Potency does the source give for CCCCCCCCCCCC(CC1OC(=O)C1CCCCCC)OC(=O)C(CC(C)C)NC=O (configuration not stated) here?
Its Potency is “inactive”.

Which Potency does the source give for CCCCC(=O)O[C@]1(C(=O)CO)[C@@H](C)C[C@H]2[C@@H]3CCC4=CC(=O)C=C[C@]4(C)[C@@]3(F)[C@@H](O)C[C@@]21C here?
Its Potency is “inactive”.
